Compound activity from PubChem BioAssay.
Hits are enriched below; roughly 2.7% of the tested compounds scored in any of these assays.
LDHA block = inhibitors of human lactate dehydrogenase A; activity change, % (values are at about 110 or 230 µM); 0.15% of 480,000 active; purified LDHA, NADH/diaphorase-resazurin fluorescence; hits give low values; AID 1347041; P00338; in the data active = activity change below about -30%; inconclusive = mostly about -25% to -30%;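 note: plate controls were DMSO wells for no effect and wells without enzyme for full effect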
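LDH5 2 nM; NADH 0.06 mM, pyruvate 0.2 mM; 200 mM Tris pH 7.4, EDTA, Tween-20; 5 min RT. Detection: diaphorase 0.133 mg/mL + resazurin 37 µM, fluorescence ex540/em590 at 0 and 20 min; normalized to enzyme-free and DMSO wells.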
Nrf2 ARE act = Nrf2 pathway activation. AREc32 ARE-luciferase reporter (MCF7-derived line), luminescence, 24 h. Potency, µM (highest dose often 46.1 µM), for the others: top-dose activation, usual class: activators. 0.31% of 410,000 active. AID 624171; note: potency is the fitted concentration of half-maximal effect; % of control where 0% means no effect; nearly all actives have a fitted effect of over 65% in size
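Luciferase luminescence (Steady-Glo, 30 min at room temperature) served as the read-out of ARE activation in AREc32 cells treated with compounds for 24 hr at 37 deg C.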
12-LOX inh = blocks human arachidonate 12S-lipoxygenase; purified 12hLO, xylenol orange hydroperoxide absorbance; Potency, µM (series often up to 108 µM), for the others: top-dose activity change, negative = inhibition, most hits filed as inhibitors; 1.1% of 580,000 active; AID 1671190; note: potency is the fitted concentration of half-maximal effect; % is set by controls: 0 for no effect and ±100 for the full control effect
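Purified human 12hLO (150 nM final) in 25 mM Hepes, 0.01% Triton X-100, pH 7.0 was preincubated 15 min at room temperature with compound. Then 40 uM arachidonic acid was added, 30 min. Hydroperoxide was read by Fe-XO absorbance ratio 573/405 nm.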
A549 tox-1 = A549 cytotoxicity, counter-screen for Nrf2 inhibitors; A549 ARE-Fluc cells, CellTiter-Fluor viability, 18-24 h; Potency, µM (doses to about 46 µM), without a hit: at the top dose activity change, negative = cytotoxicity, hits mostly inhibitors; 0.16% of 390,000 active; note: potency is the fitted concentration of half-maximal effect; % is set by controls: 0 for no effect and ±100 for the full control effect
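Cytotoxicity counterscreen: CellTiter-Fluor fluorescence was measured in A549 ARE_Fluc cells after 18-24 h of compound exposure in a concentration series. The subsequent BugLite luminescent read reports ARE-luciferase activity.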
Nrf2 inh = Nrf2 pathway inhibition; A549 ARE-Fluc reporter, luciferase luminescence, 18-24 h; Potency, µM (top dose mostly 46 µM), for inactives: at the highest dose activity change, negative = inhibition, most hits filed as inhibitors; 2.1% of 360,000 active; note: potency is the fitted concentration of half-maximal effect; % is set by controls: 0 for no effect and ±100 for the full control effect; nearly all actives have a fitted effect of over 60% in size
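Nrf2 function is reported as luminescence of an ARE-controlled luciferase in A549 cells. Compounds were tested at several concentrations, and a CellTiter-Fluor read on the same wells flagged cytotoxicity.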
IDH1 R132H inh = human IDH1 R132H inhibition. Potency, µM (top dose mostly 76.6 µM), for inactives: at the highest dose activity change, negative = inhibition, actives largely listed as inhibitors. AID 602179. 0.093% of 390,000 active. IDH1-R132H enzyme, NADPH consumption, diaphorase/resazurin fluorescence; note: potency is the fitted concentration of half-maximal effect; % is set by controls: 0 for no effect and ±100 for the full control effect; nearly all actives have a fitted effect of over 65% in size
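IDH1-R132H (0.5 ug/mL dispensed) in pH 7.5 Tris buffer was preincubated 30 min with compound, then given a substrate mix of 0.016 mM NADPH and 2 mM alpha-KG for 80 min at room temperature; remaining NADPH was read by diaphorase/resazurin fluorescence.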
FLuc counter 3 = counter-screen for Nrf2 inhibitors: firefly luciferase enzyme inhibition. 4% of 1,400 active. purified firefly luciferase, luminescence inhibition. AID 720522. shares compounds with Nrf2 inh. Potency, µM (top dose mostly 57.5 µM), without a hit: at the highest dose activity change, negative = inhibition, hits mostly inhibitors; note: potency is the fitted concentration of half-maximal effect; % is set by controls: 0 for no effect and ±100 for the full control effect; nearly all actives have a fitted effect of over 65% in size
Target sequence (P08659 whole entry, looked up): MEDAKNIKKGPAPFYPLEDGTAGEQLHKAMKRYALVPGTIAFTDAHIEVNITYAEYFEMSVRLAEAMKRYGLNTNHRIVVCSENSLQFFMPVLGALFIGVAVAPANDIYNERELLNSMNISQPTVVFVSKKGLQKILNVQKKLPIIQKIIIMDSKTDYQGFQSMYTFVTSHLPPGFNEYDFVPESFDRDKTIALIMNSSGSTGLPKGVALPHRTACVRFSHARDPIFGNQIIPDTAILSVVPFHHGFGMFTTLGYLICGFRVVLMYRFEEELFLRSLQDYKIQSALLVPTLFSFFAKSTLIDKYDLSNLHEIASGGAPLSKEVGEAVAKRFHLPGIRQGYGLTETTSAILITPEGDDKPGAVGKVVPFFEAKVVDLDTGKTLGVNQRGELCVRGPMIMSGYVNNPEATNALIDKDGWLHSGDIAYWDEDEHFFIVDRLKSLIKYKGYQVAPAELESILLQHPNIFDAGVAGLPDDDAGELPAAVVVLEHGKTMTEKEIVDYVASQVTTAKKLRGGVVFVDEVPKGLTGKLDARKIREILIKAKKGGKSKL
A549 tox-2 = toxic to A549 ARE-Fluc cells in Nrf2 counterscreen; shares compounds with Nrf2 inh; 2% of 1,400 active; A549 ARE-Fluc cells, cytotoxicity counterscreen; AID 720523; Potency, µM (doses to about 46.1 µM), without a hit: at the top dose activity change, negative = cytotoxicity, most hits filed as inhibitors;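 note: potency is the fitted concentration of half-maximal effect; cells exposed to compounds for 18 to 24 hours; % is set by controls: 0 for no effect and ±100 for the full control effect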
Nrf2 ARE inh = confirmation of Nrf2 inhibitors in A549 ARE reporter cells. shares compounds with Nrf2 inh. A549 ARE-firefly luciferase reporter, luminescence. Potency, µM (highest dose often 46.1 µM), for inactives: top-dose activity change, negative = inhibition, actives largely listed as inhibitors. 74% of 1,400 active. AID 720524; note: potency is the fitted concentration of half-maximal effect; % is set by controls: 0 for no effect and ±100 for the full control effect; nearly all actives have a fitted effect of over 65% in size
Numbers without * were called inactive; u = inconclusive; x = no result shown; ! = a repeat was not active. Unless noted, calls come from the whole dose curve; as a rule, active = well fitted curve in the direction sought with a large enough effect; inconclusive = small, poorly fitted or top-dose-only effect, or another doubt; inactive = no such curve, though single readings can be large; an effect the other way counts as inactive or inconclusive.

SMILES | LDHA block | Nrf2 ARE act | 12-LOX inh | A549 tox-1 | Nrf2 inh | IDH1 R132H inh | FLuc counter 3 | A549 tox-2 | Nrf2 ARE inh
O=C(Nc1nc(-c2ccccc2)cs1)c1ccc(N2CCOCC2)c([N+](=O)[O-])c1 | -3 | 0% | x | u | 4.6µM* | 0% | u | u | 7.3µM*
COc1cc2c(NC3CCN(C(C)C)CC3)nc(N3CCCN(C)CC3)nc2cc1OCCCN(C)C | 5 | x | x | x | x | x | -1% | u | 1.6µM*
N#CC(c1nc2ccccc2nc1NC1CCCC1)S(=O)(=O)c1ccc(F)cc1 (centres undefined) | 5 | x | -22% | x | x | x | x | x | x
COc1ccc(CNc2ncnc3onc(C)c23)cc1 | -12 | 0% | -7% | 2% | 4.1µM* | -10% | -1% | 1% | u
CN(Cc1ccccc1)C1=CC(=[N+]2CCCCC2)CC(C)(C)C1 | -17 | 0% | 19% | u | 4.6µM* | 18% | 3% | -27% | 0.82µM*
CC(=O)NCc1ccc(-c2csc(Nc3cc(C)cc(C)c3)n2)o1 | -1 | x | u | x | x | x | x | x | x
Cc1ccc(N(CC2=NCCN2)c2cccc(O)c2)cc1 | -3 | 0% | 1% | u | 7.3µM*! | -11% | -1% | -7% | 10µM*
CN(CCCC(=O)OC(C)(C)C)C(=O)c1ccccc1Cl | -3 | x | 6% | x | x | x | x | x | x
CC1CC(C)C(=O)C(C(CC2CC(=O)NC(=O)C2)OC(=O)CC(=O)c2ccccc2)C1 (centres undefined) | -4 | -1% | -3% | u | 5.2µM* | 4% | 2% | -19% | 0.21µM*
O=C(CCCN1C(=O)/C(=C/c2ccccc2Cl)SC1=S)NNC(=O)c1ccc(Cl)cc1 | -1 | -1% | 1% | 0% | 8.2µM* | 2% | -5% | -22% | 7.3µM*
COc1cccc(S(=O)(=O)N2CCCN(C(=O)C3CC3)C(c3ccccc3)CC(=O)NCC2)c1 (centres undefined) | x | x | 4% | x | x | x | x | x | x
CC1=Nc2cc(C(=O)NCCc3ccc(Cl)cc3)ccc2Sc2ccc(C)cc21 | -5 | -1% | -17% | u | 5.2µM* | -16% | -9% | -26% | 21µM*
Cc1ccc(NC(=O)CN(C)C(=O)c2ccc3c(c2)nnn3C(C)C)cc1C | -10 | x | 10% | x | x | x | x | x | x
CN1CCN(C(C(=O)O)c2cn(Cc3ccccc3)c3cc(C(=O)O)ccc23)CC1 (centres undefined) | 0 | x | u | x | x | x | x | x | x
COc1ccc(-c2nc(CN3CCN(c4cc(C)nc(C)c4)CC3)c(C)o2)c2ccccc12 | 0 | 6% | -23% | -1% | -1% | 6% | x | x | x
CC(C)NC(NC(=O)c1ccccc1)C(Cl)(Cl)Cl (centres undefined) | -2 | x | 21% | x | x | x | x | x | x
Cc1cc(Cl)c(S(=O)(=O)N2CCCC2)cc1OCC(=O)NC1CCCCC1 | 0 | -1% | -21% | x | 7.3µM* | -1% | 0% | -18% | x
CC[n+]1ccccc1/C=C1\Sc2ccc(C)cc2N1C | -17 | 2% | 40µM* | u | 6.5µM* | 8% | 1% | -28% | 2.9µM*
CCOC(=O)c1cc(C)n(CC2CCC(C(=O)Nc3ccc(Cl)cc3)CC2)c1C (centres undefined) | -6 | 0% | -24% | u | 8.2µM* | 7% | -12% | -24% | 13µM*
Cn1c(=O)c2[nH]c(COc3ccccc3)nc2n(C)c1=O | 3 | 3% | 19% | 22% | -20% | 3% | x | x | x
COc1ccc(-n2ccnc2CN(C)Cc2cc(C(C)C)on2)cc1 | x | x | 1% | x | x | x | x | x | x
CC(C)c1ccc(-c2nnn(CCC(=O)O)n2)cc1 | -3 | -1% | x | -2% | 0.33µM* | 1% | 11µM* | -3% | 0.82µM*
Cc1cc(C)c(C(=O)/C=C/c2cccc3ccccc23)c(=O)[nH]1 | -20 | -3% | -16% | u | 18µM* | 2% | x | x | x
CC(=O)OCC(=O)C1(O)CCC2C3CCC4=CC(=O)CCC4(C)C3C(O)CC21C (centres undefined) | -6 | 0% | 2% | -1% | 0.15µM* | -2% | 3% | -7% | 0.18µM*
CC(/C=N\NC(=O)Cn1c(C)nc2ccccc21)=C\c1ccccc1 | 1 | 13% | -21% | -19% | 8.2µM* | 3% | -2% | -18% | 7.3µM*
SMILES | LDHA block | Nrf2 ARE act | 12-LOX inh | A549 tox-1 | Nrf2 inh | IDH1 R132H inh | FLuc counter 3 | A549 tox-2 | Nrf2 ARE inh
Cc1nc2ccc(C(=O)NCC3CN(CC(C)C)CCO3)cc2nc1C (centres undefined) | 4 | x | -2% | x | x | x | x | x | x
C=CCn1c(SCc2c(C)noc2C)nc2sc3c(c2c1=O)CCCC3 | -7 | -1% | 0% | u | 9.2µM* | 4% | -1% | -14% | u
COC(C(=O)C(O)C(C)O)C1Cc2cc3cc(OC4CC(OC5CC(O)C(O)C(C)O5)C(O)C(C)O4)c(C)c(O)c3c(O)c2C(=O)C1OC1CC(OC2CC(OC3CC(O)C(OC)C(C)O3)C(O)C(C)O2)C(O)C(C)O1 (centres undefined) | 25 | -2% | u | u | 0.12µM* | 4% | -4% | -21% | 0.37µM*
COc1ccc(C(=O)C2CCCN(S(=O)(=O)c3ccc(C(C)=O)cc3)C2)c(C)c1 (centres undefined) | 1 | 0% | 12% | -14% | 8.2µM* | -8% | 5% | -2% | x
CCn1c(O)c(C=Nc2ccccc2)sc1=S | -2 | 7% | u | u | u | 9% | x | x | x
COc1cccc(CN(C)C(=O)c2cccc(S(=O)(=O)NCc3ccccc3)c2)c1OC | -2 | 2% | -37% | -11% | 7.3µM* | 1% | 0% | -3% | -3%
